Where “and” joins values, the source holds several entries; their conditions need not be identical. Identical values can stand only once. The whole screen tested about 9,600 compounds, of which about 20 (0.2%) were called active.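 The calls were made as follows: active = highest normalized replicate activity of 15 or more, or at least half the replicates reach 15 or more; inactive = neither condition met.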 The list comes from a sample in which actives are over-represented; it also holds similar structures and randomly drawn compounds. A structure can be active in one record and inactive in another.

The test can be described thus: activators of Pax4 gene expression, primary screen, RT-PCR, mouse alpha TC1 cells, single point (AID 1053180).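 Also: Pax4 Ct normalized to GAPDH with activation seen as lower delta delta Ct; plate controls were plate neutral control wells for no effect and Pax4 plasmid positive control for full effect.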 The following applies: Pax4 mRNA qPCR, 6 days, at 10 µM, stronger effect = higher value, 100% = Pax4 plasmid added at qPCR. Background: Quantitative PCR measures a nucleic acid by following its amplification.
On to `C(=C\c1ccc(C2[C@@H]3CN(Cc4ccc5c(c4)OCO5)C[C@H]2N3)cc1)/c1ccccc1` (stereo not given in full), for which the activation is 10.3% (active) and 0.0555% (inactive).
With `Fc1ccc(-c2ccc(C3[C@@H]4CN(Cc5ccccc5)C[C@H]3N4)cc2)cc1` (stereo not given in full), the activation is 1.66% (inactive) and 0.0585% (inactive).
With `COc1ccc2c3c(n(C)c2c1)[C@H](CO)N(C)CC31CN(S(=O)(=O)c2cccs2)C1`, the activation was 0.001% (inactive).
In the case of `O=C(C[C@@H]1C[C@@H]2c3cc(NS(=O)(=O)c4ccccc4)ccc3O[C@@H]2[C@H](CO)O1)NCC(F)(F)F` it was 0.001% (inactive); in that of `O=C(NCc1ccccc1)[C@H]1[C@H](CO)[C@H]2Cn3c(cccc3=O)[C@@H]1N2C(=O)Cc1ccccn1`, 0% (inactive).
In the case of `COc1ccc2c3c([nH]c2c1)[C@H](CO)N(S(=O)(=O)c1cn(C)cn1)CC31CCN(CC2CCCCC2)CC1` it was 0.0045% (inactive); in that of `C/C=C/c1ccc([C@@H]2[C@H](CO)N(C(C)=O)[C@H]2CN(C(C)=O)C2CCCC2)cc1`, 0.004% (inactive); in that of `CO[C@H]1CN(C)C(=O)c2cc(NC(=O)Nc3cccc(Cl)c3)ccc2OC[C@H](C)N(C(=O)Nc2c(C)noc2C)C[C@@H]1C`, 0.004% (inactive).
To `COc1ccc(C[C@@H]2CCn3cc(nn3)COC[C@H](C)NC2=O)cc1` belongs 0.0005% (inactive); to `CO[C@H]1CC[C@@H]2CCOc3ccc(C#N)cc3C(=O)N(C)[C@H](C)C(=O)N(C)C[C@@H]1O2`, 0.001% (inactive); to `CN1C(=O)c2cc(NC(=O)c3cscn3)ccc2OC[C@H]2O[C@H](CC(=O)NCc3ccc(Cl)c(Cl)c3)CC[C@@H]21`, 0.0025% (inactive).
Take `COc1ccc2c3c(n(C)c2c1)[C@@H](CO)NCC31CCN(CC2CCCCC2)CC1`: the activation was 0.027% (inactive).
In the case of `COc1ccccc1NC(=O)N1CC(=O)N2[C@H](CO)[C@@H](c3ccc(C#CC(C)C)cc3)[C@@H]2C1` it was 0.007% (inactive); in that of `C[C@H](CO)N1C[C@H](C)[C@@H](CN(C)Cc2ccc(Oc3ccccc3)cc2)Oc2c(NC(=O)CCC(F)(F)F)cccc2C1=O`, 0.039% (inactive).
In the case of `COc1cccc(-c2cccc(-c3nc(C(=O)O)cc4c3[C@H](CCO)N(S(=O)C(C)(C)C)C4)c2)c1` (stereo not given in full) it was 0.001% (inactive); in that of `O=C(Nc1ccc2c(c1)[C@@H]1C[C@@H](CC(=O)N3CCCCC3)O[C@H](CO)[C@@H]1O2)NC1CCCCC1`, 0.012% (inactive); in that of `C/C=C/c1ccc(C2[C@@H]3CN(S(=O)(=O)c4ccccc4F)C[C@H]2N3)cc1` (stereo not given in full), 0.01% (inactive).
Take `COCC(=O)N1[C@H](CO)[C@@H]2c3ccccc3N(C)C[C@@H]21`: the activation was 0.0025% (inactive).
Consider `CO[C@H]1CN(C)C(=O)c2cc(NC(=O)C3CCCCC3)ccc2OC[C@@H](C)N(C(=O)c2ccccc2)C[C@@H]1C`, for which the activation was -0.0005% (inactive).
To `N#Cc1ccc(-c2ccc([C@@H]3[C@@H]4CN(Cc5cocn5)C[C@H]3N4)cc2)cc1` belongs 0.128% (inactive).
In the case of `O=C(Nc1ccc(F)cc1)N1[C@@H]2CNc3ccccc3[C@@H]2[C@@H]1CO` it was 0.0065% (inactive); in that of `O=C1Nc2ccccc2OCc2cn(nn2)CC[C@H]1Cc1ccc(-c2ccccc2)cc1`, 0.059% (inactive); in that of `C[C@@H]1CCCCO[C@H](CN(C)C(=O)Nc2ccc3c(c2)OCO3)[C@H](C)CN([C@H](C)CO)C(=O)c2cc(NS(=O)(=O)c3ccc(F)cc3)ccc2O1`, 0.0035% (inactive).
For the compound `C/C=C/c1ccc([C@H]2[C@@H](CO)N3C(=O)CN(Cc4ccc(F)cc4)C[C@@H]23)cc1`, the activation is 86.9% (active).
In the case of `CC(C)CC#Cc1ccc([C@H]2[C@@H](CO)N3CCCCN(C(=O)Nc4ccccc4)C[C@@H]23)cc1` it was 0.0025% (inactive); in that of `C[C@@H]1CN([C@H](C)CO)C(=O)c2cc(NS(=O)(=O)c3ccccc3)ccc2O[C@@H](C)CCCCO[C@@H]1CN(C)C(=O)C1CCCCC1`, -0.001% (inactive).
As to `CCC(=O)N1[C@H](CO)[C@@H]2c3ccccc3N(C(=O)Nc3ccc(Cl)cc3)C[C@@H]21`, the activation was -0.0015% (inactive).
In the case of `C[C@@H]1CN([C@H](C)CO)C(=O)Cc2cc(NS(=O)(=O)c3ccc(Cl)cc3)ccc2O[C@@H]1CN(C)C(=O)Nc1ccc(C(F)(F)F)cc1` it was 0.005% (inactive).
On to `N#C[C@@H]1[C@H](c2ccccc2C2=CCCCC2)[C@H](CO)N1C(=O)CN1CCOCC1`, for which the activation is 0% (inactive).
Regarding `C(=C\c1ccc(C2[C@@H]3CN(Cc4nccs4)C[C@H]2N3)cc1)/c1ccccc1` (stereo not given in full), the activation is 0.714% (inactive) and 0.0635% (inactive).
Regarding `O=C(C[C@H]1CC[C@@H]2[C@H](COC[C@H](O)CN2Cc2nccs2)O1)N1CCC(Cc2ccccc2)CC1`, the activation was 0.0115% (inactive).
In the case of `O=C(C[C@@H]1C[C@@H]2c3cc(NC(=O)c4ccc5c(c4)OCO5)ccc3O[C@@H]2[C@H](CO)O1)NCCN1CCCCC1` it was -0.001% (inactive); in that of `COc1ccc(S(=O)(=O)Nc2ccc3c(c2)CC(=O)N([C@H](C)CO)C[C@@H](C)[C@@H](CN(C)Cc2ccc(C(=O)Nc4ccccc4N)cc2)O3)cc1`, 0.03% (inactive); in that of `O=C(Nc1ccc(F)cc1)N1C[C@@H]2N[C@H](C1)C2c1ccc(/C=C/c2ccccc2)cc1` (stereo not given in full), 1.76% (inactive).
In the case of `Cc1noc(C)c1S(=O)(=O)N(C)C[C@H]1Oc2ccc(NC(=O)c3ccncc3)cc2CC(=O)N([C@H](C)CO)C[C@H]1C` it was -0.009% (inactive); in that of `C[C@H]1CN([C@@H](C)CO)C(=O)c2ccccc2-c2ccccc2CO[C@H]1CN(C)Cc1ccc2c(c1)OCCN2C`, 0.073% (inactive); in that of `Cc1noc(C)c1S(=O)(=O)N(C)C[C@H]1Oc2c(NS(=O)(=O)c3cn(C)cn3)cccc2C(=O)N([C@@H](C)CO)C[C@@H]1C`, -0.005% (inactive).
In the case of `O=C(C1CCOCC1)N1CC(=O)N2[C@H](C1)[C@@H](c1ccc(-c3cccnc3)cc1)[C@@H]2CO`, the activation was 0% (inactive).
Turning to `CO[C@H](CN(C)Cc1ccc2c(c1)OCO2)[C@H](C)CN(C(=O)Nc1ccc(F)cc1)[C@H](C)CO`, the activation was 0.0005% (inactive).
To `CO[C@H](CN(C)C(=O)C1CCOCC1)[C@@H](C)CN(C(=O)Nc1ccc(C(F)(F)F)cc1)[C@@H](C)CO` belongs 0.0085% (inactive).

The record behind these values is PubChem BioAssay AID1053180 (Broad Institute, 2014).
